# Compound activity: PubChem, several laboratories
# The list is not random: actives were taken first. Their share in the collection is about 3.1%.
# 14-3-3 Bad PPI: disrupts binding of bovine 14-3-3 zeta to phospho-Bad peptide. P63103. TR-FRET 14-3-3zeta/Dy647-pBad peptide displacement, 1 h. inhibition, % at 21.7 µM. hit rate 0.71% among 220,000. AID 781;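 active = inhibition above about 70%, limit read from the data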;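 also: 0% = full 14-3-3 plus peptide FRET controls and 100% = background without 14-3-3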
# Target sequence (P63103 whole entry, looked up): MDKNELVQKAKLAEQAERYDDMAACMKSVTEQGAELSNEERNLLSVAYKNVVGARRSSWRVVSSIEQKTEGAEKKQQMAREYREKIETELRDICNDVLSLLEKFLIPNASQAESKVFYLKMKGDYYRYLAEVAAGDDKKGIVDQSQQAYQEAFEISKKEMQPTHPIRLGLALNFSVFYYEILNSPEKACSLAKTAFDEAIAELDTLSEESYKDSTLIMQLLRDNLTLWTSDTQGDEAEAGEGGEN
# p47phox inh: inhibitors of human p47phox binding. P14598. p47phox/p22phox peptide binding, fluorescence polarization, 2 h. inhibition, % at 24.7 µM. hit rate 0.53% among 220,000. AID 1274;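 active = inhibition above about 30%, limit read from the data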;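 also: 0% = p47phox with labelled peptide and 100% = labelled peptide alone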
# Target sequence (P14598 whole entry, looked up): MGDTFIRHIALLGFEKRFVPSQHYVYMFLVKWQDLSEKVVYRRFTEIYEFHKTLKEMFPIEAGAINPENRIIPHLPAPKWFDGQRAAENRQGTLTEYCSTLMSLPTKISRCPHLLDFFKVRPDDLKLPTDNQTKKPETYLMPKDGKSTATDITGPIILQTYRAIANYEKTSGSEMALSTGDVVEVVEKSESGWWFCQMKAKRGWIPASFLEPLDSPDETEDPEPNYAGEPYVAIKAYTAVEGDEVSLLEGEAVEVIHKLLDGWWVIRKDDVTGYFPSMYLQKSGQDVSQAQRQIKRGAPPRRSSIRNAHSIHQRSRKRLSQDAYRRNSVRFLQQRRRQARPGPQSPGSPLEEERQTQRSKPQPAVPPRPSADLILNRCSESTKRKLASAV
# Mcl1-Noxa inh: Mcl-1/Noxa interaction inhibition | Q07820 | TR-FRET Mcl-1/Noxa peptide binding, 2 h | inhibition, % at 21.7 µM | hit rate 1.5% among 220,000;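 active = compounds that cut the protein-peptide binding signal by more than 50% relative to plate controls in a single-dose test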;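 also: His-tagged Mcl-1 with rhodamine Noxa BH3 peptide and terbium anti-His antibody; 0% = Mcl-1 plus Noxa peptide wells and 100% = peptide-only wells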
# Bim-Mcl-1: inhibitors of Bim-Mcl-1 interaction, human | hit rate 0.1% among 190,000 | Bead-based flow cytometry, Bim peptide-Mcl-1 binding | Q07820 | inhibition, % at 10 µM; in the data active = inhibition above about 40%;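 also: 0% = no compound tracer wells and 100% = peptide blocker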
# Mcl1-Bid inh: disrupts binding of human Mcl-1 to Bid peptide; hit rate 0.97% among 220,000; inhibition, % at 21.7 µM; Q07820; AID 1021; TR-FRET Mcl-1/Bid-Dy647 peptide binding, 1536-well;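 active = compounds that cut the binding signal by more than half at the single screening dose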;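 also: His-tagged Mcl-1 with europium anti-His antibody binding Bid BH3 peptide; 0% = Mcl-1 plus peptide wells and 100% = peptide-only wells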
# An asterisk follows results filed as active; x = not tested or not shown; [ ] = remark or other dose.
SMILES,14-3-3 Bad PPI,p47phox inh,Mcl1-Noxa inh,Bim-Mcl-1,Mcl1-Bid inh
CC(C(c1cccs1)c1c(N)n(C)c(=O)n(C)c1=O)[N+](=O)[O-] (stereo not drawn),-1.1,-17.7,-4.3,x,-19.9
O=C1/C(=C/c2ccc(O)c(O)c2)SC(=S)N1Nc1ccccc1,8.5,-163.7,59.9*,5.0,-27.2
COc1ccc(N=c2oc3cc(O)ccc3cc2C(=O)Nc2ccccn2)cc1OC,18.1,-14.3,52.9*,4.0,5.3
O=C(N/N=C/c1ccc(N2CCOCC2)s1)c1ccccc1Br,-14.7,-18.6,33.9,0.0,-51.1
Clc1ccc(/C=N/Nc2nnc(Cl)c3ccccc23)cc1,-4.2,6.0,16.6,1.0,0.9
CC(C)n1c(=S)[nH]c2scc(-c3cccs3)c2c1=O,0.6,1.6,73.1*,x,-17.0
Cc1cccc(NS(=O)(=O)c2cc(C(=O)N3CCOCC3)ccc2Cl)c1,-13.6,-4.0,8.0,-1.0,1.1
Cc1ccc(C(C)C)c(OCCN(C)C)c1,22.0,-0.1,24.5,-7.0,59.5*
C=CCn1c(O)c(C=Nc2ccc(CN3CCCCC3)cc2)c(=O)[nH]c1=S,4.9,1.6,-3.6,x,-13.7
Cc1cc(Cl)ccc1OCCCC(N)=O,2.6,-9.9,70.7*,-2.0,-10.1
CCCC(=O)Nc1ccc(-c2csc(N/N=C\c3ccncc3)n2)cc1,4.5,-13.8,15.6,x,-69.8
CCN1CCN(Cc2ccc(NC(=O)c3cc(NC(=O)c4ccno4)cc(OC)c3)cc2C(F)(F)F)CC1,-1.3,-15.3,17.4,x,-24.8
CC(=O)Nc1ccc(C2=NNC(=Nc3cccc(S(=O)(=O)N(C)C)c3)SC2)cc1,-0.1,-14.9,96.5*,0.0,-18.4
O=c1oc(-c2ccco2)nc2c1cnn2-c1ccccc1,-0.8,3.1,20.0,-6.0,0.8
CCSc1ncc(Cl)c(C(=O)Nc2sc3c(c2C(=O)NCc2cccnc2)CCCC3)n1,57.8,6.9,27.0,44.0*,59.2*
Cc1c([N+](=O)[O-])c(C(=O)N2CCCC2)nn1C,2.7,-5.4,12.7,-4.0,-6.6
COCCNC(=O)c1cc(Sc2nnc(C)s2)nc2ccccc12,-1.5,-2.1,-0.1,x,-7.2
Oc1ccc(/C=N/n2cc(-c3ccccc3)[nH]c2=S)cc1,-5.9,6.9,73.4*,-9.0,-40.7
COc1ccc(OCC(O)CNC(=O)Nc2ccc(F)cc2)cc1 (stereo not drawn),-4.0,-12.4,8.6,x,-4.1
Cc1ccc(C)c(NC2=CC(=O)CC(C)(C)C2)c1C#N,75.7*,9.7,1.3,0.0,-2.0
FC(F)(F)c1ccc2c(c1)N1CCCC1CN2 (stereo not drawn),-6.9,8.0,25.1,0.0,-76.5
COc1ccc(N=c2oc3c(OC)cccc3cc2C(=O)NCc2ccco2)c(OC)c1,16.9,5.1,27.4,1.0,65.2*
O=C(Cn1nnc(-c2ccccc2F)n1)Nc1ccc(S(=O)(=O)NC2CCCC2)cc1,5.2,-3.0,-22.8,-6.0,-3.1
O=S(=O)(NCCc1ccccc1)c1ccc(Cl)nc1,-11.1,-8.2,11.6,-3.0,-5.0
COc1ccc2nc(/C(C#N)=C\c3ccc(Oc4ccc([N+](=O)[O-])cn4)cc3)[nH]c2c1,33.1,-43.6,72.5*,2.0,57.9*
SMILES,14-3-3 Bad PPI,p47phox inh,Mcl1-Noxa inh,Bim-Mcl-1,Mcl1-Bid inh
COc1ccc(/C=N/NC(=O)c2ccc(CN3c4cccc5cccc(c45)S3(=O)=O)cc2)cc1,11.8,-22.3,2.0,-2.0,-16.9
COc1ccc(/C=N/NC(=O)c2ccc(COc3cccc4cccnc34)cc2)cc1O,-4.9,-7.7,50.7*,x,-43.9
CC(=O)N(C1=C(Cl)C(=O)c2ccccc2C1=O)C1CCCCC1,-3.1,13.4,90.7*,x,-20.0
CCC(=O)NC(c1ccc(OC)cc1)c1c(O)ccc2ccccc12 (stereo not drawn),-17.6,-4.3,4.7,0.0,-8.2
Cc1ccc(-c2ccc(/C=C3/NC(=O)NC3=O)o2)cc1[N+](=O)[O-],90.3*[fluorescence artefact?],0.0,76.7*,2.0,73.0*
O=C(c1cnc(Cl)c(Cl)c1)N1CCC(Cc2ccccc2)CC1,0.5,-3.2,51.1*,1.0,3.9
O=C(Nc1nc(-c2cccc(Br)c2)cs1)Oc1ccccc1,-1.8,7.1,0.2,-2.0,-13.5
COc1ccc2[nH]c(=O)c(CN(C)C(=O)c3cccs3)cc2c1,10.1,-2.8,8.1,x,29.4
CC(C)CNC(=S)N1CCN(C)CC1,80.7*,-7.7,-1.3,-2.0,36.9
COc1ccc(/C=C/C(=O)c2ccc(OC)cc2OC)cc1,-0.4,0.6,-11.8,-5.0,-4.4
Nc1c(C(=O)N/N=C/c2ccc(Cl)cc2)cnn1-c1ccccc1,3.4,8.2,7.2,x,-5.4
Oc1c(C(c2cccs2)N2CCN(c3ccccc3)CC2)ccc2cccnc12 (stereo not drawn),50.2,-35.9,84.6*,-6.0,65.1*
O=C(O)c1ccc(N/N=C/c2ccc(-c3cc(Cl)ccc3Cl)o2)cc1,14.3,-24.8,110.6*,x,61.7*
Cc1cc(NC(=O)Cc2c(F)cccc2Cl)no1,-1.7,-5.0,-12.2,0.0,-11.0
Cc1ccccc1Nc1nc(-c2cccnc2)nc2ccccc12,2.4,-51.6,10.9,0.0,-6.4
Cc1cccc(NC(=S)c2nc3ccccc3s2)c1,-3.3,-4.7,-41.1,-1.0,103.2*
CC(C)CN(C)C(=O)CC1C(=O)NCCN1C (stereo not drawn),-5.4,0.1,-19.8,-3.0,-51.4
NC(=NCc1ccc2c(c1)OCO2)NC(=O)c1ccccc1,77.3*,-11.6,8.7,-1.0,7.5
O=C(O)c1ccc(N/N=C/c2ccc(-c3ccc(Cl)cc3Cl)o2)cc1,6.5,-20.7,108.2*,x,47.8
CNS(=O)(=O)c1cc(NC(C)=O)c(C)cc1C,-18.2,0.6,5.7,-8.0,-10.2
Cc1ccccc1OCC(=O)Nc1ccccc1N1CCOCC1,4.1,-2.9,-0.6,-5.0,-7.2
N=C1CCC(=N)c2c1c(O)c1ccccc1c2O,46.3,125.0*,76.3*,x,-14.8
CC[C@H](C)[C@@H](NC(=O)O[C@@H]1C(=O)c2cc(Br)ccc2O[C@H]1c1ccc2c(c1)OCO2)C(=O)OC,-2.2,-2.3,-3.2,-1.0,5.1
Cc1nc(C)n(CC(O)COc2ccc3c(c2)CCC3)n1 (stereo not drawn),11.3,-6.5,4.3,-4.0,91.7*
CCOC(=O)n1cc(-c2cnc(CNC(=O)C(C)(c3ccccc3)c3ccccc3)o2)c2ccccc21,-6.7,-20.2,4.4,1.0,11.3
COC(=O)c1c(NC(=O)c2cnccn2)sc2c1CCC2,-0.9,-1.0,13.9,0.0,96.7*
O=[N+]([O-])c1cccc(N=Cc2sc3ccccc3c2O)c1,84.5*,21.0,59.1*,0.0,37.9
